Molecules are shown by their SMILES. Among all 410,000 compounds or so, about 18,000 (4.4%) were called active. Inconclusive results (about 7%) are left out. Many of the other results were omitted from the sample, so actives are more common in it than they were. A number with no mark means an inactive call. Rule as the data show it: active = activity change below about -60%; inconclusive = no clear call, values can overlap the other calls; inactive = above about -39%.
% is scaled to controls: 0 for no effect and ±100 for the full control effect.

The assay in a line: qHTS Assay for inhibitors of the human cytomegalovirus (HCMV). The settings on record: HFF cells, HCMV-luciferase reporter, 72 h; at 57.5 µM; hits give low values. The gist of the method: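 Inhibition of viral replication was scored as loss of reporter luminescence in HFFs infected with HCMV-luciferase (MOI 1 PFU/cell) for 72 h; compounds tested at 2 doses, normalized to buffer and Salinomycin controls.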
Background: qHTS replaces the single test concentration by a dilution series.
On to `O=C(CSc1nc2c(c(=O)[nH]1)CN(Cc1ccc(F)cc1)CC2)Nc1ccccc1Cl`, for which the activity change, negative = inhibition is -10.3%.

Take `COc1ccccc1C(=O)NC(=S)NC12CC3CC(CC(C3)C1)C2`: the activity change, negative = inhibition was -36.1%.

As for `COc1ccc(C(CCNCc2ccccc2F)c2ccc(F)cc2)cc1` (stereo not given), the activity change, negative = inhibition is -62.4% (active).

With `COc1ccc(C(=O)Nc2ccccc2C(=O)N/N=C/c2ccc(O)c(OC)c2)cc1`, the activity change, negative = inhibition was -71.4% (active).

With `CN(C)CCCN(C(=O)c1ccc(S(=O)(=O)N2CCCCCC2)cc1)c1nc2ccc(Br)cc2s1`, the activity change, negative = inhibition is -66.2% (active).

On to `COc1cc(NC(=O)CN2CCN(S(=O)(=O)c3ccc(Br)cc3)CC2)cc(OC)c1`, for which the activity change, negative = inhibition was 10.7%.

In the case of `COc1ccc(C(C)=O)cc1COc1ccc(Cl)c(C)c1`, the activity change, negative = inhibition was -1.3%.

Consider `CCc1nn(CC(=O)Nc2cc(C)cc(C)c2)c(=O)c2cc3sccc3n12`, for which the activity change, negative = inhibition was -8.76%.

For `COc1ccc(S(=O)(=O)N2CCN(C(=O)c3cccs3)CC2)cc1OC`, the activity change, negative = inhibition was 1.26%.

Regarding `CCOC(=O)Nc1ccc2c(c1)N(C(=O)CCCl)c1ccccc1[S@]2=O`, the activity change, negative = inhibition is -102% (active).

As for `Cn1c(=O)c2[nH]c(NCC3CCCO3)nc2n(-c2ccccc2)c1=O` (stereo not given), the activity change, negative = inhibition is -3.27%.

For the compound `O=C(NCCCO)C(=O)Nc1c2c(nn1-c1ccc(F)cc1)CSC2`, the activity change, negative = inhibition was -5.08%.

Turning to `CCn1c(-c2cccnc2Cl)nc2cc(C)c(C)cc21`, the activity change, negative = inhibition was -25.4%.

For `O=C(NCCc1ccccn1)c1cc(C(=O)C2CCCCC2)c[nH]1`, the activity change, negative = inhibition is 24.3%.

With `Cc1nc(=O)c(-c2ccccc2)c(C)n1-c1ccc(Br)cc1`, the activity change, negative = inhibition was -37%.

As for `O=C(Cn1cc(SCc2ccccc2)c2ccccc21)N1CCCCC1`, the activity change, negative = inhibition was -27.6%.

As for `CCCCC[C@H](C)N1C[C@@H](COCc2ccccc2)Oc2cc(N3CC[C@@H](N(C)C)C3)ccc2S1(=O)=O`, the activity change, negative = inhibition is -94.8% (active).

On to `COC(=O)c1ccc(NC(=S)NN2CCOCC2)cc1`, for which the activity change, negative = inhibition is 35.3%.

Regarding `CCOc1ccccc1NC(=O)C1CCCN(C(=O)Nc2ccccc2)C1` (stereo not given), the activity change, negative = inhibition is -21.6%.

For the compound `O=C(NCc1ccco1)c1ccc([N+](=O)[O-])cc1Cl`, the activity change, negative = inhibition is -4.15%.

In the case of `CCOc1cc(C(=O)OCC(=O)Nc2cccc(C)c2)ccc1OCC(=O)N1CCOCC1`, the activity change, negative = inhibition was -3.23%.

Turning to `CCn1c(CN2C(=O)CSc3ccccc32)n[nH]c1=S`, the activity change, negative = inhibition is -8.44%.

With `O=C(Nc1ccc(O)c(-c2nc3ccccc3o2)c1)c1ccc(-c2cccc(Cl)c2)o1`, the activity change, negative = inhibition is 11.5%.

As for `O=C(Cn1c(=O)n(CC2CS2)c2ccccc21)N1CCCCC1` (stereo not given), the activity change, negative = inhibition was -89.4% (active).

For the compound `COc1ccc(C2=NC3(CCCCC3)N(CC(=O)Nc3ccc(C(C)C)cc3)C2=O)cc1`, the activity change, negative = inhibition was -14.7%.

Turning to `Cc1ccc(CNS(=O)(=O)c2ccc(C(=O)N(C)C)s2)cc1`, the activity change, negative = inhibition is 1.6%.

In the case of `COc1cccc(CNC(=O)C(=O)NCC(c2cccs2)S(=O)(=O)c2ccccc2)c1` (stereo not given), the activity change, negative = inhibition was -19.1%.

On to `CCOC(=O)[C@]12Cc3cc(OC)ccc3[C@H]1N(C(C)C)C(=O)c1ccccc12`, for which the activity change, negative = inhibition is -109% (active).

For `CCOC(=O)N1CCC(NC(=O)c2cnn(-c3cccc(C)c3)c2C2CCN(C(=O)OC(C)(C)C)CC2)CC1`, the activity change, negative = inhibition is 0% (active).

Regarding `C/C(=N/NC(=O)c1ccn(C)n1)c1ccncc1`, the activity change, negative = inhibition was 22.2%.

With `CCc1ccccc1NC(=O)c1ccc2nc(CCc3ccccc3)oc2c1`, the activity change, negative = inhibition is 30%.

Regarding `CCOc1ccccc1NC(=O)C1=C(C)Nc2ncnn2C1c1ccc(NC(C)=O)cc1` (stereo not given), the activity change, negative = inhibition was 4.88%.

For the compound `Cc1cc2cc3n(c2nn1)N=C(Cl)CC3`, the activity change, negative = inhibition was -74.2% (active).

For the compound `CN(C(=O)CC(NC(=O)c1ccccc1)(c1ccccc1)c1ccccc1)c1ccccc1`, the activity change, negative = inhibition is -66.2% (active).

Consider `COc1ccc(C)cc1Nc1nc2ccccc2c2nnc(C)n12`, for which the activity change, negative = inhibition was 18.4%.

Turning to `Cc1cccc(NC(c2cccc(F)c2)c2ccc3ccc(C)nc3c2O)n1` (stereo not given), the activity change, negative = inhibition is 84.7%.

On to `CC(=O)N1c2ccc(S(=O)(=O)NCCC(=O)N(C)C3CCCCC3)cc2CC1C` (stereo not given), for which the activity change, negative = inhibition is -39.5%.

Take `COc1cc(C2c3c(oc4ccccc4c3=O)C(=O)N2c2nc(C)c(C)s2)ccc1O` (stereo not given): the activity change, negative = inhibition is -20.1%.

As to `CCn1c(CN2CCC(C)CC2)nc2cc(NC(=O)c3ccccc3[N+](=O)[O-])ccc21`, the activity change, negative = inhibition was -37.4%.

Consider `CN(CC(=O)Nc1ccccc1F)S(=O)(=O)c1ccc2c(c1)c(=O)n(C)c(=O)n2C`, for which the activity change, negative = inhibition is 3.4%.

With `CCOc1ccc(NC(=O)c2cc(S(=O)(=O)N3CCCC3)c[nH]2)cc1`, the activity change, negative = inhibition was -31.5%.

Take `COc1ccccc1NC(=O)c1cc(Cl)nnc1Cl`: the activity change, negative = inhibition is -22.5%.

For the compound `CCOC(=O)c1cc2cc(-c3c(C(=O)OCC)oc4cc(O)cc(O)c4c3=O)ccc2o1`, the activity change, negative = inhibition is -2.73%.

For `O=C(CSC1c2ccccc2-c2ccccc21)N/N=C/c1ccccc1`, the activity change, negative = inhibition is 35.4%.

On to `O=C(Cn1c(=O)n(Cc2ccccc2)c(=O)c2sc3ccccc3c21)Nc1ccccc1F`, for which the activity change, negative = inhibition was 20.5%.

Turning to `CC1(Cc2cccc(C#N)c2)C(=O)Nc2ccc(-c3cccc(C(F)(F)F)c3)cc21` (stereo not given), the activity change, negative = inhibition is -96.6% (active).

`CCC1(C)Cc2c(sc3[nH]c(=S)n(Cc4ccccc4)c(=O)c23)CO1` (stereo not given): the activity change, negative = inhibition was -69.4% (active).

Regarding `CN(C)C(CNC(=O)c1cccc(S(=O)(=O)N2CCc3ccccc3C2)c1)c1ccccc1` (stereo not given), the activity change, negative = inhibition is 6.73%.

As for `Cc1ccc(NC(=O)c2cc3cc(C)ccc3n2C)cc1`, the activity change, negative = inhibition was 22.1%.

`CCOC(=O)c1ccc(NC(=O)c2c(NCc3cccc(OC)c3)sc3c2CCC3)cc1`: the activity change, negative = inhibition is -1.86%.

Regarding `Cn1c(=O)c2c(n3c4ccccc4nc13)NC(=O)CC2c1cccc(Cl)c1` (stereo not given), the activity change, negative = inhibition is 1.23%.

For the compound `Cc1c(NS(=O)(=O)c2cccc(C(=O)Nc3ccc(SC(F)F)cc3)c2)c(=O)n(-c2ccccc2)n1C`, the activity change, negative = inhibition is -2.26%.

As for `O=C(c1ccc(CN2CCOCC2)cc1)N1CCN(c2ccccc2F)CC1`, the activity change, negative = inhibition was 16.2%.

With `Nc1nc(Nc2ccccc2F)nc(NC2CCCCC2)c1[N+](=O)[O-]`, the activity change, negative = inhibition was -66% (active).

`COC(=O)C(C)N=Cc1ccccc1` (stereo not given): the activity change, negative = inhibition is -19.2%.

As to `CC1(C)OC(=O)C2=C(CC(CCc3ccccc3)OC2c2ccc(Cl)cc2)O1` (stereo not given), the activity change, negative = inhibition was 7.29%.

In the case of `CCOc1ccc(S(=O)(=O)Nc2ccncc2)c(C)c1C`, the activity change, negative = inhibition is -26.1%.

Regarding `Cc1ccccc1NC(=O)c1cc2c([nH]c1=O)CC(C)(C)CC2=O`, the activity change, negative = inhibition is 43%.

Take `Cc1nnc(NC(=O)CSc2nc3c([nH]c4ccccc43)c(=O)n2-c2cccc(Cl)c2)s1`: the activity change, negative = inhibition is -12.8%.

As to `COc1ccc(NC(=O)CSc2nccn2C2CCCC2)cc1OC`, the activity change, negative = inhibition is -35.1%.

(Values after PubChem BioAssay AID1259415 (National Center for Advancing Translational Sciences (NCATS), 2018).)
